In PubChem BioAssay AID1159580 (chemical genetic matrix, 2015):
Screen size: about 5,500 compounds; about 2,000 (36%) were called active. Not shown: some 18% with an inconclusive outcome. Cut-off read from the data, not from the text of the source: active = normalized growth mostly below about 0.91 (no sharp cut-off); inconclusive = no clear call, values can overlap the other calls; inactive = mostly above about 0.92. Some of the results follow.

Assay: chemical genetic growth profiling, strain panel (AID 1159580);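 note: tested at 20 µM; growth read once vehicle control cultures reached saturation at 30 °C; 1 = growth at the plate median or of vehicle wells; lower values mean less growth of the strain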
Conditions: growth OD

Measured: normalized growth

NCCCC[C@H](N[C@@H](CCc1ccccc1)C(=O)O)C(=O)N1CCC[C@H]1C(=O)O
inactive: S. cerevisiae deletion strains, locus YKL009W, strain mrt4, stronger effect = lower value 0.973 | S. cerevisiae deletion strains, locus YKL068W, stronger effect = lower value 0.99 | S. cerevisiae deletion strains, locus YKL085W, strain MDH1 (second series), stronger effect = lower value 0.993 | S. cerevisiae deletion strains, locus YKL085W, strain MDH1, stronger effect = lower value 0.993 | S. cerevisiae deletion strains, locus YKL160W, strain elf1, stronger effect = lower value 0.999 | S. cerevisiae deletion strains, locus YKL190W, strain CNB1, stronger effect = lower value 0.981 | S. cerevisiae deletion strains, locus YKR001C, strain vps1, stronger effect = lower value 1.01 | S. cerevisiae deletion strains, locus YKR026C, strain gcn3, stronger effect = lower value 1.04 | S. cerevisiae deletion strains, locus YKR091W, strain srl3, stronger effect = lower value 1.01 | S. cerevisiae deletion strains, locus YLL001W, strain dnm1, stronger effect = lower value 1 | S. cerevisiae deletion strains, locus YLL026W, stronger effect = lower value 0.994 | S. cerevisiae deletion strains, locus YLL041C, strain sdh2, stronger effect = lower value 0.97 | S. cerevisiae deletion strains, locus YLR027C, strain aat2, stronger effect = lower value 0.998 | S. cerevisiae deletion strains, locus YLR039C, strain RIC1, stronger effect = lower value 0.985 | S. cerevisiae deletion strains, locus YLR058C, strain SHM2, stronger effect = lower value 0.984 | S. cerevisiae deletion strains, locus YLR102C, strain apc9, stronger effect = lower value 0.996 | S. cerevisiae deletion strains, locus YLR113W, strain HOG1, stronger effect = lower value 1.01 | S. cerevisiae deletion strains, locus YLR221C, strain rsa3, stronger effect = lower value 0.981 | S. cerevisiae deletion strains, locus YLR258W, strain gsy2, stronger effect = lower value 1.01 | S. cerevisiae deletion strains, locus YLR262C, strain YPT6 (second series), stronger effect = lower value 1.01 | S. cerevisiae deletion strains, locus YLR262C, strain YPT6, stronger effect = lower value 0.94 | S. cerevisiae deletion strains, locus YLR268W, strain sec22, stronger effect = lower value 1 | S. cerevisiae deletion strains, locus YLR320W, strain mms22, stronger effect = lower value 1.03 | S. cerevisiae deletion strains, locus YLR330W, strain CHS5, stronger effect = lower value 0.994 | S. cerevisiae deletion strains, locus YLR342W, strain FKS1 (second series), stronger effect = lower value 1.05 | S. cerevisiae deletion strains, locus YLR342W, strain FKS1, stronger effect = lower value 1 | S. cerevisiae deletion strains, locus YLR357W, strain rsc2, stronger effect = lower value 1.04 | S. cerevisiae deletion strains, locus YLR370C, strain arc18, stronger effect = lower value 0.971 | S. cerevisiae deletion strains, locus YLR371W, strain rom2, stronger effect = lower value 1 | S. cerevisiae deletion strains, locus YLR384C, strain iki3, stronger effect = lower value 0.978 | S. cerevisiae deletion strains, locus YLR418C, strain cdc73, stronger effect = lower value 1 | S. cerevisiae deletion strains, locus YML016C, strain PPZ1, stronger effect = lower value 0.992 | S. cerevisiae deletion strains, locus YML032C, strain rad52, stronger effect = lower value 0.999 | S. cerevisiae deletion strains, locus YML120C, strain ndi1, stronger effect = lower value 0.976 | S. cerevisiae deletion strains, locus YML124C, strain tub3, stronger effect = lower value 0.995 | S. cerevisiae deletion strains, locus YMR058W, strain fet3, stronger effect = lower value 1.02 | S. cerevisiae deletion strains, locus YMR078C, strain ctf18, stronger effect = lower value 0.998 | S. cerevisiae deletion strains, locus YMR125W, strain sto1, stronger effect = lower value 1.04 | S. cerevisiae deletion strains, locus YMR129W, stronger effect = lower value 0.964 | S. cerevisiae deletion strains, locus YMR205C, strain PFK2, stronger effect = lower value 0.984 | S. cerevisiae deletion strains, locus YMR223W, strain ubp8, stronger effect = lower value 0.983 | S. cerevisiae deletion strains, locus YMR231W, strain pep5, stronger effect = lower value 1.02 | S. cerevisiae deletion strains, locus YMR307W, strain GAS1, stronger effect = lower value 1.05 | S. cerevisiae deletion strains, locus YNL067W, strain RPL9B, stronger effect = lower value 0.964 | S. cerevisiae deletion strains, locus YNL071W, strain lat1, stronger effect = lower value 1.02 | S. cerevisiae deletion strains, locus YNL128W, strain TEP1, stronger effect = lower value 0.989 | S. cerevisiae deletion strains, locus YNL153C, strain GIM3, stronger effect = lower value 0.955 | S. cerevisiae deletion strains, locus YNL183C, strain NPR1, stronger effect = lower value 0.96 | S. cerevisiae deletion strains, locus YNL209W, strain ssb2, stronger effect = lower value 1.01 | S. cerevisiae deletion strains, locus YNL233W, strain BNI4, stronger effect = lower value 0.975 | S. cerevisiae deletion strains, locus YNL248C, strain rpa49, stronger effect = lower value 1.01 | S. cerevisiae deletion strains, locus YNL250W, strain rad50, stronger effect = lower value 0.982 | S. cerevisiae deletion strains, locus YNL271C, strain bni1, stronger effect = lower value 0.997 | S. cerevisiae deletion strains, locus YNL298W, strain CLA4, stronger effect = lower value 0.993 | S. cerevisiae deletion strains, locus YNL307C, strain MCK1, stronger effect = lower value 1.01 | S. cerevisiae deletion strains, locus YNL322C, strain KRE1 (second series), stronger effect = lower value 1.02 | S. cerevisiae deletion strains, locus YNL322C, strain KRE1, stronger effect = lower value 0.993 | S. cerevisiae deletion strains, locus YNR049C, strain mso1, stronger effect = lower value 0.964 | S. cerevisiae deletion strains, locus YNR052C, strain pop2, stronger effect = lower value 1.01 | S. cerevisiae deletion strains, locus YOL006C, strain TOP1, stronger effect = lower value 0.922 | S. cerevisiae deletion strains, locus YOL012C, strain htz1 1.17 | S. cerevisiae deletion strains, locus YOL147C, strain pex11, stronger effect = lower value 0.988 | S. cerevisiae deletion strains, locus YOR001W, strain rrp6, stronger effect = lower value 0.967 | S. cerevisiae deletion strains, locus YOR061W, strain CKA2, stronger effect = lower value 0.956 | S. cerevisiae deletion strains, locus YOR069W, strain VPS5, stronger effect = lower value 0.998 | S. cerevisiae deletion strains, locus YOR070C, strain gyp1, stronger effect = lower value 0.941 | S. cerevisiae deletion strains, locus YOR080W, strain dia2, stronger effect = lower value 0.992 | S. cerevisiae deletion strains, locus YOR083W, strain WHI5, stronger effect = lower value 1.01 | S. cerevisiae deletion strains, locus YOR106W, strain vam3, stronger effect = lower value 1 | S. cerevisiae deletion strains, locus YOR136W, strain idh2, stronger effect = lower value 0.994 | S. cerevisiae deletion strains, locus YOR144C, strain elg1, stronger effect = lower value 0.998 | S. cerevisiae deletion strains, locus YOR184W, strain ser1, stronger effect = lower value 1 | S. cerevisiae deletion strains, locus YOR231W, strain MKK1, stronger effect = lower value 1.04 | S. cerevisiae deletion strains, locus YOR265W, strain rbl2, stronger effect = lower value 0.987 | S. cerevisiae deletion strains, locus YOR270C, strain vph1, stronger effect = lower value 1.04 | S. cerevisiae deletion strains, locus YOR290C, strain snf2, stronger effect = lower value 1.02 | S. cerevisiae deletion strains, locus YOR316C, strain cot1, stronger effect = lower value 1 | S. cerevisiae deletion strains, locus YPL051W, strain arl3, stronger effect = lower value 1.01 | S. cerevisiae deletion strains, locus YPL078C, strain atp4, stronger effect = lower value 1.02 | S. cerevisiae deletion strains, locus YPL106C, strain sse1, stronger effect = lower value 0.949 | S. cerevisiae deletion strains, locus YPL240C, strain hsp82, stronger effect = lower value 0.986 | S. cerevisiae deletion strains, locus YPL256C, strain CLN2, stronger effect = lower value 1.02 | S. cerevisiae deletion strains, locus YPR119W, strain clb2, stronger effect = lower value 0.994 | S. cerevisiae deletion strains, locus YPR141C, strain kar3, stronger effect = lower value 0.985 | S. cerevisiae deletion strains, locus YPR163C, strain tif3, stronger effect = lower value 0.988 | S. cerevisiae deletion strains, locus YPR167C, strain met16, stronger effect = lower value 0.999 | S. cerevisiae deletion strains, strain wtn01, stronger effect = lower value 0.998 | S. cerevisiae strains, strain wild type, stronger effect = lower value 0.982
